# CF NFkB block: blocks PAF-induced NF-kB reporter in cystic fibrosis cells | KKLEB NF-kB-GFP reporter, GFP fluorescence overnight | inhibition, % at 5 µM | hit rate 0.86% among 360,000;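 active means at least 50% inhibition at 5 µM, scaled per plate between neutral and stimulator controls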;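 further: PAF is a Pseudomonas aeruginosa culture filtrate used as stimulus; plate controls were PAF-stimulated DMSO wells for no effect and unstimulated DMSO wells for full effect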
# HIF-2a inh: HIF-2a inhibition; 786-0 RCC cells HIF-2a reporter, luciferase luminescence, overnight; inhibition, % at 18.8 µM; hit rate 0.72% among 360,000; AID 624352;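 active means inhibition of the luminescence signal of 40% or more relative to plate controls, in a single-dose primary screen at 18.75 µM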
# C8 TRAIL sens: caspase-8 TRAIL sensitization; NB7+C8 cells + TRAIL, ATPlite viability luminescence; inhibition (viability loss, TRAIL sensitization), % at 10 µM; hit rate 1% among 360,000; AID 624354;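 active means compounds causing at least 50% loss of cell viability in the single-dose screen, relative to plate controls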
# Peg3 prom inh: inhibitors of Peg3 promoter. HeLa PEG-Prom luciferase reporter, luminescence, overnight. inhibition, % at 20 µM. hit rate 1.7% among 360,000. AID 588405;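 active means inhibition of at least 50% at 20 µM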
# KKLEB tox: CF airway cell cytotoxicity counter-screen | KKLEB CF airway cells viability, ATPlite luminescence, overnight; stronger effect = lower value; cells stimulated with P. aeruginosa culture filtrate | activity change (cytotoxicity), % at 5 µM | hit rate 0.36% among 360,000 | AID 602141;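 active means corrected activity change at or below -50% at 5 µM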
# PPC-1+TRAIL kill: PPC-1 cancer cell killing with TRAIL present | hit rate 0.41% among 220,000 | AID 1443 | PPC-1 cells + TRAIL, ATPLite viability luminescence | cell killing (% activity), % at 4 µM or 5 µM;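 active means cell killing above 50% in the first pass at 4 µM, then a duplicate retest at 5 µM averaging 50% or more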;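 further: plate controls were cells with TRAIL plus DMSO for no effect and medium-only wells lacking cells for full effect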
# PPC1 cytotox: PPC-1 cell cytotoxicity; AID 1447; cytotoxicity, % at 5 µM; shares compounds with PPC-1+TRAIL kill; hit rate 50% among 1,200; PPC-1 viability, ATPlite luminescence, overnight;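 active means reconfirmed compounds whose average cytotoxicity reaches 50% or more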;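 further: 0% = DMSO-treated cells and 100% = wells holding medium but no cells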
# * hit, by the source's call; · = no result shown. An excerpt weighted towards active compounds, which were near 3.1% of everything screened.
SMILES,CF NFkB block,HIF-2a inh,C8 TRAIL sens,Peg3 prom inh,KKLEB tox,PPC-1+TRAIL kill,others
Cc1cccc(N2C(=O)NC(=O)/C(=C\c3cccn3-c3ccc(Cl)cc3)C2=O)c1,44.9,14.0,12.6,103.5*,-5.9,0.5,
COc1ccccc1C1C([N+](=O)[O-])=C(N)Oc2c1c(=O)oc1ccccc21 (stereo not given),10.5,21.7,13.9,2.5,4.7,10.3,
Cc1c(CCC(=O)N2C[C@H]3C[C@@H](C2)c2cccc(=O)n2C3)c(=O)oc2c(C)c(O)ccc12,-7.2,-1.0,5.0,-7.2,-2.9,·,
CC(C)(O)C(=O)Nc1ccc([N+](=O)[O-])c(C(F)(F)F)c1,7.1,0.1,-11.7,-7.5,8.4,·,
CC1=C(C)CC2(CC1)C(=O)NC(=O)NC2=O,-20.7,-3.6,-20.3,60.6*,20.4,·,
CN(C)P(=O)(N(C)C)N1CC1,-8.8,14.0,0.3,6.1,-0.6,·,
COc1ccc(C(CC(=O)N2CCC3(CC2)OCCO3)NS(=O)(=O)c2ccc(C)cc2)cc1 (stereo not given),-21.5,0.4,-2.5,15.3,17.9,-0.5,
Oc1ccc(O)c2c1C1(Cl)C(Cl)=C(Cl)C2(Cl)C1(Cl)Cl,43.8,25.0,6.2,61.1*,-12.4,·,
Cc1cccc(OP(N)(=O)Oc2cccc(C)c2)c1,-7.0,7.9,-11.9,6.7,-0.2,1.8,
CC(C)(C)n1nnnc1C(c1ccccc1)N1CCC2(CC1)C(=O)NCN2c1ccccc1 (stereo not given),-7.2,18.0,-3.7,19.9,-22.6,·,
C/C(=C\c1ccc(N(C)C)cc1)[N+](=O)[O-],-5.0,93.3*,50.1*,101.4*,-33.1,35.5,
CCOC(=O)[C@]12Cc3cc(OC)ccc3[C@H]1N(C)C(=O)c1cc(OC)ccc12,·,11.8,23.3,·,·,·,
COC(=O)c1cn(Cc2ccc(F)cc2)c2ccccc12,-6.0,-5.3,-13.9,4.0,-0.3,·,
O=C1C(=O)c2ccccc2-c2ccccc21,83.3*,97.7*,95.2*,101.5*,5.1,67.8*,PPC1 cytotox=63.1*
O=C1CCC2(O)C3Cc4ccc(O)c5c4C2(CCN3Cc2ccoc2)C1O5 (stereo not given),-22.0,-1.7,10.8,-7.1,9.5,·,
COC(=O)C1=C(C(=O)OC)SC2(S1)C(C(=O)OC)=C(C(=O)OC)Sc1c2ssc1=O,113.1*,87.5*,51.2*,110.8*,-68.8*,·,
COc1ccc(NC2Oc3cc4c(cc3C(c3cc(OC)c(OC)c(OC)c3)C2C)OCO4)cc1 (stereo not given),37.8,25.1,20.2,-20.2,-23.6,·,
CSCCC(c1nnnn1Cc1ccccc1)N1CCC(n2c(=O)[nH]c3ccccc32)CC1 (stereo not given),86.7*,-16.5,47.0,65.1*,-104.4*,·,
CN1c2ccc([N+](=O)[O-])cc2CC2(C(=O)NC(=O)N(c3ccc(Br)cc3)C2=O)C1c1ccccc1 (stereo not given),-6.5,6.7,-7.6,23.9,10.7,11.3,
C=CCOC(=O)C1C(C(=O)O)C2(Cl)C(Cl)=C(Cl)C1(Cl)C2(Cl)Cl (stereo not given),12.1,14.1,-14.0,16.8,-10.7,·,
COc1ccc(C(=O)OC2CC3CCC(C2)[N+]3(C)[O-])cc1OC (stereo not given),4.5,18.1,5.3,14.1,5.4,·,
CN1C(=O)C(C2c3ccccc3C(=O)N2Cc2ccccc2)C(=O)N(C)C1=O (stereo not given),-4.2,2.9,-4.7,1.9,-5.1,-2.9,PPC1 cytotox=-4.3
CC1CCN(C(CC(=O)c2ccccc2)C(=O)c2ccccc2)CC1 (stereo not given),39.9,-143.1,15.1,104.7*,-14.2,·,
COC(=O)C1=C(c2ccc(C(C)=O)cc2)C[C@@H]2CC[C@H]1N2C(=O)N1CCCCC1,9.0,8.0,-15.1,1.5,2.3,·,
COc1cccc(C(=O)N2CCC3(CC2)OCCO3)c1,-8.9,7.8,-7.1,10.4,-6.2,7.5,
SMILES,CF NFkB block,HIF-2a inh,C8 TRAIL sens,Peg3 prom inh,KKLEB tox,PPC-1+TRAIL kill,others
CN1CCN(c2ccc([N+](=O)[O-])c3no[n+]([O-])c23)CC1,59.0*,61.2*,94.6*,102.5*,-55.5*,78.0*,PPC1 cytotox=80.2*
CNCC(O)c1cccc(OC(=O)c2ccccc2C)c1 (stereo not given),0.1,10.0,-4.9,2.5,1.6,18.4,
Fc1ccc(N2Cc3ccccc3-n3nncc3C2)cc1,-3.6,-4.3,20.1,3.2,-8.3,·,
C=CCn1c(O)c(C(CC)=NCc2cc(OC)cc(OC)c2)c(=O)[nH]c1=O,-31.9,27.9,49.6*,34.7,5.0,20.4,
Cc1cccc(-c2nc3ccc(C(=O)N4CCC5(CC4)OCCO5)cc3nc2-c2cccc(C)c2)c1,18.2,8.7,-16.5,56.3*,-5.8,·,
CC(C)N1CCN(Cc2cc3c(cc2Cl)OCO3)CC1CCO (stereo not given),-30.7,11.0,-2.9,15.2,2.4,-62.9,
Cc1ccc(C[n+]2c(-c3ccc(C)cc3)cc(-c3ccc(C)cc3)cc2-c2ccc(C)cc2)cc1,57.3*,89.9*,63.0*,96.7*,-63.7*,·,
CCCOC(=O)c1ccc(-[n+]2c(-c3ccccc3)cc(-c3ccccc3)cc2-c2ccccc2)cc1,28.9,-8.8,58.3*,48.3,-10.5,·,
COc1ccc(C(CC(=O)N2CCC3(CC2)OCCO3)NS(=O)(=O)c2ccc(OC)cc2)cc1 (stereo not given),-1.6,12.4,0.6,-2.2,1.6,54.1*,
COc1ccc2c(c1OC)CN1CCc3cc4c(cc3[C@H]1C2)OCO4,-28.7,-34.1,5.5,-28.9,5.0,·,
Cc1nc2c(=O)n(C)c(=O)nc-2n(C)n1,76.6*,81.5*,96.3*,104.7*,-73.9*,65.7*,PPC1 cytotox=62.3*
CC12CC[C@H]3[C@@H](CCC4(O)C[C@H](O)CCC34/C=N/NC(=O)Cc3ccccc3)C1(O)CCC2C1=CC(=O)OC1 (stereo not given in full),8.7,2.2,9.2,18.8,5.0,-1.9,
CCN1CCN(CC(c2ccccc2)c2ccccc2)CC1,-16.9,10.5,7.6,16.0,18.8,·,
CCOC(=O)[C@]12Cc3cc(C)ccc3[C@H]1N(CCC(=O)OC)C(=O)c1ccccc12,·,25.3,41.7,·,·,·,
C=C(C=O)C[C@@H]1C[C@H](O)C2OC3C[C@]4(C)OC5/C=C\CC6OC7C(CC=CCC6OC5CCCC4OC3CC2O1)OC1CC2OC3CC(=O)OC3C[C@@H](C)C[C@@]2(C)OC1C[C@@H]7C (stereo not given in full),·,·,·,·,·,77.9*,PPC1 cytotox=77.4*
CCOc1ccc(C2CC(c3c(O)n(C)c(=O)n(C)c3=O)=NN2)cc1 (stereo not given),-26.6,-68.1,73.9*,-0.8,6.4,69.0*,PPC1 cytotox=71.2*
CSCCC(c1nnnn1C1CCCC1)N1CCC(n2c(=O)[nH]c3ccccc32)CC1 (stereo not given),0.9,-16.7,-28.5,27.1,-4.0,·,
COC(=O)C1=C(c2cccc(OC)c2OC)C[C@@H]2CC[C@H]1N2C(=O)NC(C)C,1.6,1.0,5.5,8.7,6.7,·,

# From PubChem
